Measured values taken from the supplement of paper PMC3545927.
This is one part of the list. How many sequences the whole screen found active is unknown.

Molecular target: furin, P09958
Test: furin cleavage Z-score vs untreated control; higher = more cleavage, active = 3.5 or more, inactive = 1 or less, 8 variable residues between constant flanks
How it was run: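 In 50 mM HEPES pH 7.5 with CaCl2 and NaCl, purified furin was incubated with bead-anchored 8-mer peptide–cDNA fusions at 1:10 enzyme:substrate in 0.01 ml. Incubation times were 7.5, 15 and 30 min. DNA set free by cleavage was adapter-tagged by PCR and sequenced, with read counts taken as abundance. Log counts relative to furin-free reactions, after lowess adjustment and median absolute deviation scaling, form the cleavage Z-score.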

Chain of furin, P09958 (P09958 whole entry): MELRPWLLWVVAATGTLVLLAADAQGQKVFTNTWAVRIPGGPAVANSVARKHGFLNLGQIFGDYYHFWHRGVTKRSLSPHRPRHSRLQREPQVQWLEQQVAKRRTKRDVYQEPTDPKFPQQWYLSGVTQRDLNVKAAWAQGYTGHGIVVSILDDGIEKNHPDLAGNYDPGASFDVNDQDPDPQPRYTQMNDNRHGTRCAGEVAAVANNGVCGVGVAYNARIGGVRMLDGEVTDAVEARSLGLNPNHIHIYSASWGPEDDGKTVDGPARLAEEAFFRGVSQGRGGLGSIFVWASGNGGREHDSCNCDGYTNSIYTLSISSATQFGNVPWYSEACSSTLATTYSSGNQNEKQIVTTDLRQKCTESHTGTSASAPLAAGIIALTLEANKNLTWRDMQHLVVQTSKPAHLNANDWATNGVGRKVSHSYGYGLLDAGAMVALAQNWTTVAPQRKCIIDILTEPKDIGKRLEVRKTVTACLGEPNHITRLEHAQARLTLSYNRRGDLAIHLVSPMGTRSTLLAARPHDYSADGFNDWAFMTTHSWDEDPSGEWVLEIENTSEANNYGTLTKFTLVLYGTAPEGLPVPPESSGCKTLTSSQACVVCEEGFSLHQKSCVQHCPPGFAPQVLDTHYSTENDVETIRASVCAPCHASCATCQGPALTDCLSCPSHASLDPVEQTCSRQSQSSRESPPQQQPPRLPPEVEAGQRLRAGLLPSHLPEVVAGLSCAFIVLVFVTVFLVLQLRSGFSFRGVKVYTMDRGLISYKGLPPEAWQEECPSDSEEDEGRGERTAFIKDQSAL

| Sequence | furin cleavage Z-score (7.5 min) | furin cleavage Z-score (15 min) | furin cleavage Z-score (30 min) |
| --- | --- | --- | --- |
| CATTPCSASWAGNASASA [HC1883] | -0.499 (inactive) | 0.682 (inactive) | -0.342 (inactive) |
| CAVVGCSMSYAGNASASA [HC2036] | 1.64 | -0.0657 (inactive) | 1.23 |
| CASTPCSGSWAGNASASA [HC1837] | -0.691 (inactive) | -0.464 (inactive) | -0.623 (inactive) |
| CARPWKSVALAGNASASA [FS-1765] | 1.43 | 0.873 (inactive) | -0.932 (inactive) |
| CARRARSSVCAGNASASA [FS-2771] | -0.135 (inactive) | 0.0716 (inactive) | 2.53 |
| CARPRRSLALAGNASASA [FS-2504] | 7.93 (active) | 10.2 (active) | 8.84 (active) |
| CARRARSPHDAGNASASA [FS-1834] | 8.36 (active) | 9.74 (active) | 9.02 (active) |
| CARPRRVIARAGNASASA [FS-2746] | 0.722 (inactive) | 0.121 (inactive) | 1.35 |
| CARRARSWAEAGNASASA [FS-1772] | 0.748 (inactive) | 2.17 | 4.73 (active) |
| CARPRRELSLAGNASASA [FS-2501] | 9.83 (active) | 9.15 (active) | 8.79 (active) |
| CARRARAVHDAGNASASA [FS-2769] | 0.991 (inactive) | 0.269 (inactive) | 0.722 (inactive) |
| CALAVFGPLWAGNASASA [HC607] | 0.672 (inactive) | 0.344 (inactive) | 1.61 |
| CALPGCSFSIAGNASASA [HC245] | -0.725 (inactive) | 0.0221 (inactive) | 1.53 |
| CAEVVTSTWEAGNASASA [HC2252] | 1.19 | 1.24 | -0.113 (inactive) |
| CATTPCSGSKAGNASASA [HC1934] | -0.794 (inactive) | 0.477 (inactive) | -0.455 (inactive) |
| CASTGLYHVTAGNASASA [HC259] | 1.56 | 0.496 (inactive) | -0.862 (inactive) |
| CAMEECSQLLAGNASASA [HC1745] | 0.641 (inactive) | 1.59 | 1.09 |
| CANTRPPLGNAGNASASA [HC431] | -0.78 (inactive) | -0.196 (inactive) | 0.451 (inactive) |
| CAYLEVVTSTAGNASASA [HC2269] | 1.41 | 0.163 (inactive) | 0.356 (inactive) |
| CARRGRFKGLAGNASASA [FS-2773] | -2.35 (inactive) | 0.257 (inactive) | -0.0126 (inactive) |
| CARPRRETCHAGNASASA [FS-2358] | 7.06 (active) | 6.02 (active) | 6.63 (active) |
| CARRGRSRSRAGNASASA [FS-2774] | -0.725 (inactive) | -0.261 (inactive) | -0.331 (inactive) |

| Sequence | furin cleavage Z-score (7.5 min) | furin cleavage Z-score (15 min) | furin cleavage Z-score (30 min) |
| --- | --- | --- | --- |
| CARRARFLHEAGNASASA [FS-2177] | 0.34 (inactive) | 2.97 | 5.38 (active) |
| CARRARSLALAGNASASA [FS-2770] | 4.92 (active) | 6.9 (active) | 6.89 (active) |
| CARRGREILLAGNASASA [HC663] | 2.14 | 3.52 (active) | 5.12 (active) |
| CARRARVVHMAGNASASA [FS-2772] | -0.133 (inactive) | -2.18 (inactive) | -0.247 (inactive) |
| CARPQRSACHAGNASASA [FS-1832] | -0.244 (inactive) | 1.03 | 2.47 |
| CAVGSSIASWAGNASASA [HC513] | 1.24 | 0.758 (inactive) | 1.42 |
| CAEVVTSIWVAGNASASA [HC2204] | -1.22 (inactive) | -0.886 (inactive) | -0.589 (inactive) |
| CAQTFLATCIAGNASASA [HC694] | -1.16 (inactive) | 1.03 | 0.494 (inactive) |
| CAEVVTCTWVAGNASASA [HC154] | 0.26 (inactive) | 0.377 (inactive) | 0.00628 (inactive) |
| CAWAKHMWNFAGNASASA [HC1041] | 2.37 | 1.51 | -0.0839 (inactive) |
| CARQSRAPSKAGNASASA [FS-3044] | -0.34 (inactive) | -1.03 (inactive) | 0.0856 (inactive) |
| CARRARVVWCAGNASASA [FS-1773] | -0.495 (inactive) | -0.908 (inactive) | -1.05 (inactive) |
| CARRARFVSKAGNASASA [FS-2592] | 1.79 | 3.6 (active) | 4.51 (active) |
| CATSCGNTLTAGNASASA [HC1514] | 0.831 (inactive) | -1.07 (inactive) | 0.652 (inactive) |
| CAVYSTTSRSAGNASASA [HC1389] | 0.122 (inactive) | -0.119 (inactive) | -0.531 (inactive) |
| CAVSGRVPRSAGNASASA [FS-1103] | 8.22 (active) | 7.59 (active) | 5.91 (active) |
| CAPFSRVPRKAGNASASA [FS-1380] | 4.53 (active) | 5.54 (active) | 7.08 (active) |
| CALSSRVPRSAGNASASA [FS-616] | 10.7 (active) | 10.8 (active) | 8.57 (active) |
| CALSSREARVAGNASASA [FS-273] | 0.397 (inactive) | 1.38 | -0.0178 (inactive) |
| CATSNRQPRKAGNASASA [FS-1426] | 0.777 (inactive) | 2.06 | 3.28 |
| CALSSRTARSAGNASASA [FS-828] | 10.9 (active) | 12.5 (active) | 10.5 (active) |
| CAPFPRDVGKAGNASASA [FS-2542] | 0.749 (inactive) | 0.654 (inactive) | -0.494 (inactive) |
